We go through 23 compounds from PubChem BioAssay (EPA / NIEHS).

Where a structure was tested more than once in an assay, its records may differ in their call. Active and inactive are the calls of the source. The calls were made as follows: active = hit-call score of the fitted dose curve at least 0.9, where 1 is the maximum; inactive = score below 0.9.

Chain of Transcriptional activator Myb (Homo sapiens) (P10242 whole entry, looked up): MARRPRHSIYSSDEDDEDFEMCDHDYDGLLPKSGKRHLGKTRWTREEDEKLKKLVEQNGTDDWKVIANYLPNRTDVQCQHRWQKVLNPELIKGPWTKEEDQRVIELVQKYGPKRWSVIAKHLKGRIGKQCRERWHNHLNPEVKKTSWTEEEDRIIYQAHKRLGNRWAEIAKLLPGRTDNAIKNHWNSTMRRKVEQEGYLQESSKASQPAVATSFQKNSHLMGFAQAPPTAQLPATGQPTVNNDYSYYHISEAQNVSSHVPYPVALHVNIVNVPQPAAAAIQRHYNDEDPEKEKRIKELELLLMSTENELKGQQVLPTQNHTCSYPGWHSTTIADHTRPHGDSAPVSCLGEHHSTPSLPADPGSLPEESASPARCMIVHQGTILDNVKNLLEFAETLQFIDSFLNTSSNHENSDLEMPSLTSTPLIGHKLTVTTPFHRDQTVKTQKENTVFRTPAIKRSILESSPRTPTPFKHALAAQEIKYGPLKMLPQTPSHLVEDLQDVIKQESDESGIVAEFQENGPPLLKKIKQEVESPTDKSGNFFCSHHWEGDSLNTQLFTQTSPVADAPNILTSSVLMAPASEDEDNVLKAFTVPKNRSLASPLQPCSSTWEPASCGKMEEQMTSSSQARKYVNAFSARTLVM

The assay concerns the target Transcriptional activator Myb (Homo sapiens) (UniProt P10242). Briefly: ATG_Myb_CIS: Attagene CIS-FACTORIAL HepG2 Assay for human Myeloblastosis (Myb) Proto-Oncogene Transcription Factor (AID 2282986). Conditions: HepG2 Attagene CIS-FACTORIAL Myb reporter transcription; actives raise or lower the signal. An outline of the steps: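 Reporter mRNA is quantified by RT-PCR and capillary electrophoresis 24 h after dosing HepG2 cells transfected with cis-regulated reporter units, which track endogenous transcription factor activity. Gain and loss of signal are fitted versus DMSO baseline.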
Take `O=P(O)(O)OCCC(F)(F)C(F)(F)C(F)(F)C(F)(F)C(F)(F)C(F)(F)F`: the result was inactive.

For `[Co]`, the call was inactive. The same measure, in the same setting: then `FC(F)(F)C(F)(F)C(F)(F)C(F)(F)C(F)(F)C(F)(F)C(F)(F)Br`, with “inactive”; and `O=C(O)C(F)(F)C(F)(F)F`, with “inactive”. For `C#C[C@]1(O)CC[C@H]2[C@@H]3CCc4cc(OC)ccc4[C@H]3CC[C@@]21C`, the outcome was inactive. Still for that read-out and setting: in the case of `OCCCC(F)(F)C(F)(F)C(F)(F)F` it was “inactive”; in that of `O=C(O)C(F)(F)C(F)(F)C(F)(F)C(F)(F)F`, “inactive”; in that of `O=C(O)C(F)(F)C(F)(F)C(F)(F)C(F)(F)C(F)(F)C(F)(F)C(F)(F)C(F)(F)C(F)(F)C(F)(F)C(F)(F)C(F)(F)C(F)(F)F`, “inactive”. Same read-out and setting: in the case of `O=S(=O)(O)c1ccc2ccccc2c1` it was “inactive”. On the same count and under the same terms, then `CC/C=C\CCOC(=O)c1ccccc1`, with “inactive”; and `CC(C)c1ccccc1N`, with “inactive”.

With `CC/C=C\CCOC(C)=O`, the call was inactive. The same measure, in the same setting: in the case of `COC(=O)C1CCC(C(=O)OC)CC1` (centres undefined) it was “inactive”; in that of `O=C(O)C(F)(F)C(F)(F)C(F)(F)C(F)(F)C(F)(F)C(F)(F)C(F)(F)C(F)(F)C(F)(F)C(F)F`, “inactive”. Same read-out and setting: in the case of `c1ccc(B(c2ccccc2)c2ccccc2)cc1` it was “inactive”; in that of `FC(F)(F)C(F)(F)C(F)(F)N(C(F)(F)C(F)(F)C(F)(F)F)C(F)(F)C(F)(F)C(F)(F)F`, “inactive”. By AC50 is commonly meant the concentration at which the activity in the assay is half-maximal. Turning to `OCCCC(F)(F)C(F)(F)C(F)(F)C(F)(F)C(F)(F)C(F)(F)C(F)(F)F`, the AC50 is 81.7 µM (active) and the compound was classed as inactive.

Take `FC(F)(F)C(F)(F)C(F)(F)CI`: the compound was classed as inactive.

On to `FC(F)(F)C(F)(F)C(F)(F)C(F)(F)C(F)(F)C(F)(F)C(F)(F)C(F)(F)F`, for which the call was inactive. On the same count and under the same terms, in the case of `Oc1ccc(Nc2ccccc2)cc1` it was “inactive”; in that of `CCCCCC=O`, “inactive”.

As to `CC(CCl)OP(=O)(OC(C)CCl)OC(C)CCl` (centres undefined), the compound was classed as inactive. `O=S(=O)(OCCOC(F)(F)F)C(F)(F)F`: the outcome was inactive.
